Measured values as given in PubChem BioAssay AID1259313 (Sanford-Burnham Center for Chemical Genomics, 2017).
The campaign covered roughly 340,000 compounds. About 8,500 (2.5%) were called active.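 Rule for the calls: active = melting temperature shift of at least 10% of the positive control shift, at one fixed dose; inactive = the rest.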 The sample as a whole holds a higher share of actives than the screen did.

System: Glutamate receptor ionotropic, NMDA 3A (GRIN3A) ligand-binding domain
Experiment: NR3A LBD thermal stabilization by compounds – biophysical, differential scanning fluorimetry, uHTS, primary screen (AID 1259313)
Conditions: at 25 µM, active compounds read high, 0% = protein alone, 100% = glycine-bound protein

Compound | Tm shift relative to glycine control
O=C(O)C1C2CC2CN1C(=O)c1ccc(Cl)cc1Cl (stereo unspecified) | -0.76% (inactive)
O=C(N/N=C/c1ccccn1)c1cccc(NC(=O)c2ccc(Cl)cc2)c1 | 21.2% (active)
COc1ccc(CCNC(=O)C(=O)NCc2ccccc2C)cc1OC | -1.17% (inactive)
Cc1ccc(NC(=O)Nc2cc(-c3ccccc3)nn2C)cc1Cl | 47.8% (active)
COc1ccc(/C=N/N=C/c2c[nH]c(=O)c(C#N)c2Nc2ccccc2)cc1 | 35.8% (active)
Cc1ccccc1-n1nnc2c(=O)oc3ccccc3c21 | 1.45% (inactive)
O=C(/C=C/Sc1ncn[nH]1)c1ccc(Cl)cc1 | -1.06% (inactive)
NC1=C([N+](=O)[O-])C(c2ccccc2)C2=C(CCCC2=O)O1 (stereo unspecified) | -0.34% (inactive)
C=CCSc1nnc(Cn2c(=O)sc3ccccc32)n1C | -0.55% (inactive)
Cc1scc(C(=O)NNC(=S)NCC(C)C)c1C | -0.09% (inactive)
N#Cc1ccccc1NC(=O)c1ccc2c(c1)OCO2 | -0.66% (inactive)
Cc1ccc(C(=O)OCC(=O)Nc2ccc(Cl)cn2)cc1S(=O)(=O)N1CCOCC1 | 3.32% (inactive)
O=C(CN1CCN(S(=O)(=O)c2ccc(Br)cc2)CC1)Nc1ccccc1C(=O)c1ccccc1 | -0.96% (inactive)
CCC(=O)N1CCc2cc(Br)c(S(=O)(=O)NCCN3CCCCC3CC)cc21 (stereo unspecified) | 12.6% (active)
O=C(CC1C(=O)NCCN1CC(c1ccccc1)c1ccccc1)NCCc1cn[nH]c1 (stereo unspecified) | -1% (inactive)
CC1C(=O)Nc2ccc(S(=O)(=O)N3CCN(c4ccccc4F)CC3)cc2NC1=O (stereo unspecified) | 0.26% (inactive)
O=C(NN=CC=Cc1ccccc1)C(O)C(O)C(=O)NN=CC=Cc1ccccc1 (stereo unspecified) | 3.13% (inactive)
Cc1ccc(S(=O)(=O)c2nnn3c2nc(N2CCN(c4ccccn4)CC2)c2ccccc23)cc1 | 5.05% (inactive)
Cc1cc(-n2nc(C)cc2C)n2ncc(-c3ccccc3)c2n1 | 0.25% (inactive)
COc1cc(/C=C2\CCCc3c2nc2ccccc2c3C(=O)O)cc(Cl)c1O | -0.18% (inactive)
COCC(C)NC(=O)c1ccc(-n2nc(C(F)(F)F)cc2-c2cccs2)cc1 (stereo unspecified) | -0.17% (inactive)
COc1ccc(/C=C(/CC(=O)Nc2ccc(C)cc2)c2nc3ccccc3s2)cc1 | -2.24% (inactive)
Oc1ccc(-c2cccc(-c3ccc(O)cc3)c2)cc1 | 31.9% (active)
CCOC(=O)c1ccc(NC(=O)c2c(NCc3ccccc3)[nH]c(=O)[nH]c2=O)cc1 | 14.9% (active)
Cc1ccc(COc2ccc(C(=O)NN)cc2)cc1 | -4.77% (inactive)
Cn1c(SCc2ccc(F)cc2)nnc1-c1ccncc1 | 1.71% (inactive)
